A short description of experiment [1]: qHTS assay for small molecule agonists of retinoid X receptor alpha signaling (AID 588544; calls by dose curve;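 as to activation: 0% = DMSO basal wells and 100% = reference agonist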). As to conditions: HEK293T RXRa-UAS-bla, beta-lactamase reporter, 18 h; 530 nm emission.
Experiment [2] addresses Retinoic acid receptor RXR-alpha (Homo sapiens) (UniProt P19793). The experiment is described as above. As to conditions: HEK293T RXRa-UAS-bla, beta-lactamase reporter, 18 h; series mostly up to 76.7 µM.
Experiment [3] can be described thus: qHTS assay for small molecule antagonists of retinoid X receptor alpha signaling (AID 588546; active = well fitted inhibition curve with a large enough effect in the signal ratio, with a control signal flat, not every such curve was filed as active; the % refers to the signal ratio;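 also: cells stimulated with 9-cis-retinoic acid as agonist; % is scaled to controls: 0 for no effect and ±100 for the full control effect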). As to conditions: HEK293T RXRa-UAS-bla, beta-lactamase ratio, antagonist mode; measured here: W530 green channel, cytotoxicity proxy. An outline of the steps: (§1)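 Beta-lactamase reporter inhibition, read as CCF4 fluorescence ratio (ex 405, em 460/530 nm) after 2 h at RT. HEK293T UAS-bla cells, 2500/well, were stimulated with 9-cis-RA at 500 or 100 nM final alongside test compound for 18 h at 37 C.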

The target of experiment [4] is Retinoic acid receptor RXR-alpha (Homo sapiens) (UniProt P19793). Described as above. The conditions noted are these: HEK293T RXRa-UAS-bla, beta-lactamase ratio, antagonist mode. An outline of the steps: as §1
Retinoic acid receptor RXR-alpha (Homo sapiens), sequence (P19793 whole entry, looked up): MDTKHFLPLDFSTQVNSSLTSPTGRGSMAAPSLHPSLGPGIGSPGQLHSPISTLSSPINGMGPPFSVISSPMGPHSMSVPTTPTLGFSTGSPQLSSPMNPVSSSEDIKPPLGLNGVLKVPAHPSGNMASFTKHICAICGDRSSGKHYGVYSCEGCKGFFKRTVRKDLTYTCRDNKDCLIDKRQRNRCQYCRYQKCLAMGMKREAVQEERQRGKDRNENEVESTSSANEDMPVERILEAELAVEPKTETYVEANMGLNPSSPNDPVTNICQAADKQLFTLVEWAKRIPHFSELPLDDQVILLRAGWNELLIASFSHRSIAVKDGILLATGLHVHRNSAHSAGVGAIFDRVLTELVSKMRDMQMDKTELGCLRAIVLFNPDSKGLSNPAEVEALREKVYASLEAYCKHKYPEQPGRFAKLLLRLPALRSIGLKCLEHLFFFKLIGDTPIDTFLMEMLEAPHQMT
Experiment [5] concerns the target Thyroid hormone receptor beta (Homo sapiens) (UniProt P10828). As to the kind of experiment: qHTS assay for small molecule antagonists of thyroid hormone receptor beta signaling (AID 588547; active = well fitted inhibition curve with a large enough effect in the signal ratio, with a control signal flat, not every such curve was filed as active; the % refers to the signal ratio;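 also: cells stimulated with 0.4 nM T3 agonist during compound exposure; % is scaled to controls: 0 for no effect and ±100 for the full control effect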). The conditions noted are these: TR-UAS-bla HEK293, beta-lactamase ratio, antagonist mode, 18 h. An outline of the steps:
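Inhibition of T3-driven (0.4nM final) beta-lactamase reporter activity was measured over 0.59 nM to 92 uM compound after 18 h at 37 C. The cells were GripTite HEK293 TR-UAS-bla in charcoal/dextran-stripped serum, with CCF4 ratio read-out and IC50 from Hill fits.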

Experiment [6] can be described thus: qHTS assay for small molecule agonists of the antioxidant response element (ARE) signaling pathway (AID 651741; active = well fitted activation curve with a large enough effect in the signal ratio; the % refers to the signal ratio; also: % of control where 0% means no effect). As to conditions: HepG2 ARE-bla reporter, beta-lactamase FRET ratio, 16 h; series mostly up to 96 µM. The method, boiled down:
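Quantitative HTS in HepG2 cells stably expressing an ARE-beta-lactamase reporter; 16 h compound exposure at 37 C, followed by 2 h room-temperature incubation with LiveBLAzer B/G FRET substrate and fluorescence measurement.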

Experiment [7] in a line: qHTS assay for environmental chemicals that activate the Aryl hydrocarbon Receptor (AhR) signaling pathway (AID 651777). Also: % of control where 0% means no effect; nearly all actives have a fitted effect of over 15% in size. As to conditions: 1A2-DRE human hepatoma cells, luciferase, 24 h; stronger effect = higher value. An outline of the steps: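 Induction of CYP1A2 transcription through AhR is detected by luciferase in 1A2-DRE hepatoma cells. Compounds or DMSO act for 24 hr at 37 C before a 30 min One-Glo step at room temperature.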

In experiment [8] the target is Peroxisome proliferator-activated receptor alpha (Homo sapiens) (UniProt Q07869). Briefly: qHTS assay for small molecule agonists of the peroxisome proliferator-activated receptor alpha (PPARalpha) signaling pathway (AID 651778). Also: % of control where 0% means no effect. The conditions noted are these: PathHunter PPARalpha complementation, chemiluminescence, 6 h; stronger effect = higher value. An outline of the steps: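 Chemiluminescence from complemented enzyme reported PPARalpha activation in cells after 6 hr of compound treatment at 37 C. The detection reagent was incubated for 60 min at room temperature, and compounds were scored as agonists.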
Peroxisome proliferator-activated receptor alpha (Homo sapiens), sequence (Q07869 whole entry, looked up): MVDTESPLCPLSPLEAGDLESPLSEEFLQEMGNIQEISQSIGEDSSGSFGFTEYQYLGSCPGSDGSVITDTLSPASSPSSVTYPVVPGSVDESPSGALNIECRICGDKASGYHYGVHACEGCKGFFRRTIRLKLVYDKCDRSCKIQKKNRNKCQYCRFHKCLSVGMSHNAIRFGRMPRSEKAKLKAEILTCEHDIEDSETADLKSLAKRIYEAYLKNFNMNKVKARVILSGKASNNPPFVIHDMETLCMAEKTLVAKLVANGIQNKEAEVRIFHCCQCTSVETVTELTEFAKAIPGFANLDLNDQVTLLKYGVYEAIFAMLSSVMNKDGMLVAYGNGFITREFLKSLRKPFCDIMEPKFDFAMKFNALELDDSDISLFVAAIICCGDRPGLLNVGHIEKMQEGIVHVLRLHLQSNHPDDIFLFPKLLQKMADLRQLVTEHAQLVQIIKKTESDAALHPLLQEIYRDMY

A short description of experiment [9]: qHTS assay for small molecule agonists of the antioxidant response element (ARE) signaling pathway measured by Nrf2-dependant transcriptional activity (AID 720636; active = well fitted curve in the direction sought with a large enough effect in the repeat runs; an effect the other way counts as inactive or inconclusive; also: % of control where 0% means no effect). As to conditions: ARE-luc HepG2, Nrf2 luciferase reporter, 16 h; series mostly up to 92.4 µM. The method, boiled down: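 We exposed ARE-luc HepG2 cells, seeded in assay medium with 1% dialyzed FBS and allowed 6 hr to adhere, to test compounds overnight (16 hr, 37 C) before measuring luciferase with ONE-Glo.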

Experiment [10] is described as follows: qHTS assay for small molecule agonists of the antioxidant response element (ARE) signaling pathway measured by Nrf2-dependant transcriptional activity - cell viability counter screen (AID 720653; active = well fitted curve in the direction sought with a large enough effect in the repeat runs; an effect the other way counts as inactive or inconclusive; also: % is scaled to controls: 0 for no effect and ±100 for the full control effect). As to conditions: ARE-bla HepG2 viability, CellTiter-Glo ATP luminescence, 16 h; stronger effect = lower value. The method, boiled down:
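Cytotoxicity counter screen: intracellular ATP quantified by CellTiter-Glo luminescence in the same ARE-bla HepG2 plates, after 16 h compound exposure and a 2 h beta-lactamase substrate step.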

Experiment [11] is described as follows: qHTS assay for cell viability of HEK293 cells (AID 743288). Also: % is scaled to controls: 0 for no effect and ±100 for the full control effect; nearly all actives have a fitted effect of over 50% in size. The conditions noted are these: ATP luminescence (CellTiter-Glo), 18 h, stronger effect = lower value. An outline of the steps: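 HEK293 parental, 2,000 cells/well; ≥5 h pre-incubation 37 C; pintool compound addition; 18 h, 37 C; CellTiter-Glo 30 min RT; luminescence read.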
A short description of experiment [12]: qHTS assay for cell viability of the p53RE-bla HCT-116 cell line (AID 743292). Also: % is scaled to controls: 0 for no effect and ±100 for the full control effect; nearly all actives have a fitted effect of over 55% in size. The conditions noted are these: p53RE-bla HCT-116 viability, ATP luminescence, 16 h; series mostly up to 95 µM. An outline of the steps:
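In this qHTS counter-screen, metabolically competent p53RE-bla HCT-116 cells were counted via their ATP content. Compounds were applied for 16 h at 37 C and luciferase-coupled luminescence was measured.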

Results on 1 molecule are retold here after PubChem BioAssay (NCATS).

Records with an inconclusive call do not appear. Activity calls are given as the source filed them. Unless noted, calls follow the shape of the dose curve; as a rule, active = well fitted curve in the direction sought with a large enough effect; inconclusive = small, poorly fitted or top-dose-only effect, or another doubt; inactive = no such curve, though single readings can be large; an effect the other way counts as inactive or inconclusive.

Thyroid hormone receptor beta (Homo sapiens), sequence (P10828 whole entry, looked up): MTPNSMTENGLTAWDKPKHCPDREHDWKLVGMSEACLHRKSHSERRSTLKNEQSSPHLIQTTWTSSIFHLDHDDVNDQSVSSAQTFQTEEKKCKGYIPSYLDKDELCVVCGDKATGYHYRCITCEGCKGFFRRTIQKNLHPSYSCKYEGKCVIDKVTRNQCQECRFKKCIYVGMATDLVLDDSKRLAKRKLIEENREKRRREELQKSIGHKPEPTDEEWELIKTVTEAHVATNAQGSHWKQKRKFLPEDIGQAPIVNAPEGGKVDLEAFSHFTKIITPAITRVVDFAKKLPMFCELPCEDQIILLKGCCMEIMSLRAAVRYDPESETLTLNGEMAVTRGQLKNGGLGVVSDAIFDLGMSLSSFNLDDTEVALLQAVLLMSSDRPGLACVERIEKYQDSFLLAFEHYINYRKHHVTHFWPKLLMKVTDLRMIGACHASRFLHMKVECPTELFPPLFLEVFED

Take `COc1c(Cl)ccc(Cl)c1C(=O)O`: the max response in [1] was -9.41%; in experiment [3], -0.329%; in experiment [4], 3.8% (inactive); in [8] it was 0.109% (inactive); in experiment [10], -4.23% (inactive); in experiment [11] it was -3.63% (inactive). Moreover, the molecule was classed as inactive in experiment [2], in experiment [9] and in [12]. Further, in [5], the activity change % (negative = inhibition) was 5.53% (inactive). The Potency result in [6] is “inactive”. Further, in [7], the activation is 1.18% (inactive).
